High-throughput results from PubChem BioAssay.
HIF-2a block – blocks HIF-2a reporter activity; AID 624352; actives 0.72% (n = 360,000); 786-0 RCC cells HIF-2a reporter, luciferase luminescence, overnight; inhibition, % at 18.8 µM;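 active means inhibition of the luminescence signal of 40% or more relative to plate controls, in a single-dose primary screen at 18.75 µM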
MITF TRPM1 inh – inhibitors of MITF-driven TRPM1 promoter in melanoma cells | AID 488899 | actives 0.83% (n = 330,000) | inhibition, % at 12.5 µM | SK-MEL-5 TRPM1 promoter luciferase, 24 h;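 active means mean inhibition across replicates of 60% or more, whatever share of single replicates reaches that level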
Peg3 prom inh – Peg3 promoter activity inhibition; HeLa PEG-Prom luciferase reporter, luminescence, overnight; AID 588405; inhibition, % at 20 µM; actives 1.7% (n = 360,000);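 active means inhibition of at least 50% at 20 µM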
TWEAK Fn14 block – inhibitors of TWEAK-Fn14 interaction signaling; TWEAK-stimulated Fn14 reporter cells, luciferase luminescence, 8 h; inhibition, % at 10 µM; actives 2% (n = 360,000); AID 1159606; in the data active means inhibition above about 50%
LMP1 NFkB inh – inhibitors of Epstein-Barr LMP1-induced NF-kappaB reporter; LMP1-induced NF-kappaB luciferase reporter cells, luminescence; actives 0.69% (n = 350,000); inhibition, % at 12.5 µM; in the data active means inhibition above about 41%;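 further: 0% = neutral control wells and 100% = reference inhibitor control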
TROY signal inh – blocks TROY-dependent signaling in reporter cells; Q293 LMP1-TROYcd NF-kB luciferase reporter, 4 h; inhibition, % at 10 µM; actives 0.98% (n = 360,000);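 active means compounds whose plate-normalised and pattern-corrected inhibition of the luciferase reporter signal at the single screening dose is 50% or more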
Numbers without * were called inactive; ? = inconclusive; nt = no result given; ! = a repeat was not active. An excerpt weighted towards active compounds, which were near 4% of everything screened.

SMILES	HIF-2a block	MITF TRPM1 inh	Peg3 prom inh	TWEAK Fn14 block	LMP1 NFkB inh	TROY signal inh
Cc1ccc2nc(-c3sc4nc(C)ccc4c3N)[nH]c2c1	29	1	-202	71*	-55	25
Cc1ccc(-c2nc(N)sc2-c2ccc(C)cc2)cc1	21	-2	29	21	6	33
COc1ccc(-c2ccc3c(c2)S(=O)(=O)c2cccc(C(=O)NCc4cc(C)oc4C(F)(F)F)c2C3=O)cc1OC	0	18	6	-49	86*	-3
Cc1ccc(-n2ncc3c(N4CCN(c5ccccc5)CC4)ncnc32)c(C)c1	-65	39	97*	87*	12	50*
O=C(N/N=C/c1ccc([N+](=O)[O-])s1)c1ccncc1	24	?	-3	12	4	16
O=C(NCc1ccco1)C1CCN(C(=O)c2cc3sccc3n2Cc2ccc(Cl)cc2)CC1	13	5	25	50*	14	45
CCn1c2ccccc2c2cc(/C=N/n3c(-c4cc(C)[nH]n4)n[nH]c3=S)ccc21	19	12	-2	-2	87*	37
CCn1c(=O)c2cc(C(=O)NCc3cccs3)sc2c2ccccc21	-20	-9	4	-7	52*	0
O=C(NCC1CCCO1)C(c1cccs1)N(Cc1ccccc1Cl)C(=O)c1ccc(-c2ccccc2)[nH]1 (stereo not given)	9	8	80*	24	-9	8
Cc1ccc(S(=O)(=O)CCC(=O)c2ccc(F)cc2)cc1	15	11	32	4	-4	0
CCOc1ccc(C(=O)Nc2cccc(-c3nc4cccnc4o3)c2)cc1Cl	-17	-10	90*	-67	-7	-24
O=C(/C=C/c1ccc(Br)cc1)c1ccc(NC(=O)c2ccco2)cc1	-51	-13	-37	8	-2	-38
C=CCNc1ncnc2ccccc12	-11	15	4	41	4	50*
CCCSc1nc2c(cnn2-c2ccccc2)c(=O)[nH]1	14	6	20	2	12	4
CCN(CC)CCCN=C1N[C@@H](c2cccc(C(F)(F)F)c2)C(C(=O)OC)=C(C)N1CC	4	?	51*	-17	-13	-17
COc1ccc(Cl)cc1CC1(C)C(=O)Nc2ccc(S(=O)(=O)NC3CCCCC3)cc21 (stereo not given)	25	nt	23	9	nt	20
COC(=O)c1c(NC(=O)C2COc3ccccc3O2)sc2c1CCN(C(C)=O)C2 (stereo not given)	-12	-1	-2	55*	14	30
Cc1oc(-c2ccc(-c3ccccc3)cc2)nc1CN(CCO)C(C)C	-41	-31	-132	65*	-41	-4
Cc1ccc(NC(=O)Nc2ccc(C(=O)N3CCOCC3)cc2)cc1	-18	-7	-16	5	7	-23
COc1ccccc1CNc1nc(Nc2ccccc2-n2cccn2)c2sccc2n1	24	nt	29	19	nt	16
COc1cccc(S(=O)(=O)NCc2ccc(C(=O)Nc3cccc(Cl)c3)cc2)c1	12	8	37	60*	-8	48
CCCCCCc1cc2cc(S(=O)(=O)c3ccc(F)c(Cl)c3)c(=O)oc2cc1O	21	21	49	54*	0	58*
O=C(/C=C/c1cccc(C(F)(F)F)c1)Nc1cccc(C(F)(F)F)c1	-62	23	17	61*	5	51*
O=C(CCCCCCCC(=O)N1CCCCCC1)N1CCCCCC1	-6	2	8	15	8	-5
CC(C)c1ccc2c(c1)CC[C@H]1[C@](C)(CN)CCC[C@]21C	-68	102*!	90*!	-21	-110	-19
SMILES	HIF-2a block	MITF TRPM1 inh	Peg3 prom inh	TWEAK Fn14 block	LMP1 NFkB inh	TROY signal inh
COCCn1c(=NC(=O)c2ccc(S(=O)(=O)N3CCOCC3)cc2)sc2cc(S(N)(=O)=O)ccc21	12	-5	20	-2	-5	7
COc1ccc(OCC(=O)Nc2c3c(nn2-c2ccc(OC)cc2)CS(=O)(=O)C3)cc1	5	-5	12	-1	0	13
O=[N+]([O-])c1cccnc1N1CCC(c2cc(-c3ccc(Cl)cc3Cl)n[nH]2)CC1	-17	0	21	-6	7	15
S=C(NCCC(c1ccccc1)c1ccccc1)Nc1cccc(Cl)c1	-30	-2	11	29	-15	62*
CCCCCCCCCCCCCCCC[n+]1ccc(/C=N/O)cc1	70*	78*	104*	40	5	42
COC(=O)C1=C(C)N(Cc2ccccc2)C(=NCc2cc(OC)c(OC)c(OC)c2)N[C@H]1c1ccc(Br)cc1	-4	55	106*	-14	11	1
COc1cc2c(=O)n(CC3CCCO3)c(=O)n(CC(=O)Nc3cccc(Cl)c3)c2cc1OC (stereo not given)	27	14	13	-9	85*	5
CCN(C[C@H]1N[C@@](CC)(C(=O)OC)[C@H]2C(=O)N(C)C(=O)[C@@H]12)S(=O)(=O)c1ccc(OC(F)(F)F)cc1	-4	-5	-14	-8	-6	-20
O=S1(=O)CCN(Cc2csc(-c3cccs3)n2)CC1	-109	-29	-97	22	6	-17
O=C(CN1C(=O)NC2(CCCC2)C1=O)Nc1nc2c(F)cc(F)cc2s1	-39	0	-40	4	-7	-30
Cc1ccccc1NC(=S)N(Cc1cccnc1)Cc1ccco1	12	-4	14	60*	2	-20
CC(C)(C)N=C1NN=C(c2ccc(Cl)cc2)CS1	-190	-47	-263	65*	-9	62*
Cc1oc2cc3oc(=O)c(CCC(=O)NCCN4CCOCC4)c(C)c3cc2c1C	-110	-18	-73	-14	-1	-47
COC1=C(C)C(=O)C2=C(C1=O)C1C3CC4=C(C(=O)C(OC)=C(C)C4=O)C(CNC(=O)C(C)=O)N3C(C#N)C(C2)N1C (stereo not given)	78*	114*	101*	100*	77*	63*
O=C(C[C@H]1C/C=C\C[C@H](Cc2ccc(F)cc2)C(=O)O[C@@H](c2ccccc2)CNC1=O)N[C@@H](CO)Cc1ccccc1	-1	8	42	-10	-1	10
CSc1nc(N(C)CCO)c2sc3nc(-c4ccco4)c4c(c3c2n1)CCC4	7	-5	-7	23	2	-1
CC(=O)OCC1=C[C@@H]2OC(=O)C3=CO[C@@H](O[C@@H]4O[C@H](CO)[C@@H](O)[C@H](O)[C@H]4O)[C@H]1[C@@H]32	5	-8	6	4	-1	1
Cc1cnc(C(=O)OC(C)C(=O)Nc2ccc(Oc3ccccc3)cc2)cn1 (stereo not given)	-58	-24	-35	-1	71*	8
CCOC(=O)[C@]12CCC=C1N(Cc1ccco1)C(=O)[C@H](CC(=O)NCC1CCCCC1)C2	5	nt	nt	3	nt	0
CC(=O)Nc1ccccc1C(=O)C(=O)Nc1cccc(C(=O)N2CC(C)CC(C)C2)c1 (stereo not given)	-2	8	2	78*	-4	14
O=C(c1noc2c1CCCC2)N1CCCC(N2CCN(c3ccccc3F)CC2)C1 (stereo not given)	1	4	-7	4	-2	-4
CCc1ccc(C(O)(CC(C)C)C(CN2CCOCC2)c2ccccc2)cc1 (stereo not given)	14	25	54*	35	4	7
